Data as given in PubChem BioAssay AID504332 (National Center for Advancing Translational Sciences (NCATS), 2011).
Values joined by “and” are separate entries in the source; they are usually repeats but may differ in a detail not shown here. Equal entries are not always repeated. The whole screen tested about 350,000 compounds, of which about 31,000 (8.9%) were called active. About 15% were inconclusive and are not listed. The sample holds actives, similar compounds and a random draw of the others, so the mix is not that of the screen. The call rests on the fitted dose curve; in most records, active means well fitted inhibition curve with a large enough effect; inconclusive means small, poorly fitted or top-dose-only effect; inactive means no such curve, though single readings can be large or run the other way. Where a structure was tested more than once in an assay, its records may differ in their call.

target: Histone-lysine N-methyltransferase EHMT2 (Homo sapiens) (UniProt Q96KQ7); test: qHTS Assay for Inhibitors of Histone Lysine Methyltransferase G9a; settings: G9a H3K9 monomethylation, AlphaScreen, 2 h; series mostly up to 59 µM; activity, negative = inhibition: at the top concentration; further: nearly all actives have a fitted effect of over 75% in size
Outline: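 AlphaScreen read-out: biotin-H3K9 peptide (500 nM) methylation by 20 nM enzyme with 20 uM SAM, 2 h at room temperature after 15 min compound preincubation; anti-monomethyl H3K9 antibody plus donor/acceptor beads, 10 min dark.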
On the % scale 0 is the no-effect control and ±100 the full control effect; potency means the concentration at half of the fitted maximal effect.

Chain of Histone-lysine N-methyltransferase EHMT2 (Homo sapiens) (Q96KQ7 913-1193 limits assumed): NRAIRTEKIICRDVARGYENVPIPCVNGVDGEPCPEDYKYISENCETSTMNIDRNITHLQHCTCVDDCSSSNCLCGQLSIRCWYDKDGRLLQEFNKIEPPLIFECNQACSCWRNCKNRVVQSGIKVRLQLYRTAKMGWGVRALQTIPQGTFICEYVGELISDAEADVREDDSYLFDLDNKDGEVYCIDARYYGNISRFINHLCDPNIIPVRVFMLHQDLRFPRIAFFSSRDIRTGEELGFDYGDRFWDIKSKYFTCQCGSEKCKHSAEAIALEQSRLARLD

activity, negative = inhibition, inactive:
COC(=O)C(C)C1Sc2ccccc2NC1=O (stereo unspecified) 14.7% [at 12.7 µM]
Cc1cc(C)c(NC(=O)CSc2nc3nccnc3c(=O)n2CCc2c[nH]c3ccccc23)c(C)c1 4.58%
CCOC(=O)Cn1c(CN(Cc2ccccc2)Cc2ccccc2)nc2c1c(=O)[nH]c(=O)n2C 37.9%
COc1ccc(C2NC(=O)N(C)C(C)=C2[N+](=O)[O-])cc1 (stereo unspecified) -2.62% [at 102 µM]
CCOC(=O)CNC(=O)/C(=C\c1ccc(F)cc1)NC(=O)c1ccccc1 24.9% [at 12.7 µM]
CCOC(=O)c1[nH]c2ccc(OC)cc2c1NC(=O)CCN1CCN(Cc2ccccc2)CC1 -13.9% [at 2.33 µM]
OCCN1CCN(c2nnc(-c3ccccc3)c3ccccc23)CC1 -2.01% [at 102 µM]
CN(Cc1cnccn1)C(=O)c1cc(COc2cccc(C(F)(F)F)c2)on1 9.71% [at 102 µM]
Cc1ccc(CC(=O)N(C)CC(=O)N(CC(C)C)c2c(N)n(CC(C)C)c(=O)[nH]c2=O)cc1C 10.8% [at 2.33 µM]
COc1ccc(-c2cc3ncccc3cn2)cc1 -3.56% [at 0.501 µM]
COc1ccc(NC(=O)CCCN2C(=O)CCn3nc(-c4cn(C)c5ccccc45)cc32)cc1OC -18.7%
O=C(Nc1cccc(C(=O)NC2CC2)c1)c1ccc(F)c(S(=O)(=O)N2CCOCC2)c1 11.8% [at 0.501 µM]
CCc1ccc(NC(=O)c2cnc3c(-c4ccccc4)c(C)nn3c2C)cc1 4.34%
CC(C)c1ccc(NC(=O)c2ccc3c(O)c(S(=O)(=O)c4ccccc4)c(=O)[nH]c3c2)cc1 -29.3%
Cc1cc(C)cc(-c2nnc(SCC(=O)NC3CC3)o2)c1 18.2% [at 2.33 µM]
CCOc1ccc(NC(=O)c2ccc(NC(=O)COC(=O)c3ccc(NC(=O)CC#N)cc3)cc2)cc1 12.7% [at 2.33 µM]
CS(=O)(=O)N(CC(=O)Nc1ccc(F)cc1F)c1cccc([N+](=O)[O-])c1 1.69%
COc1ccc(N(C)C(=O)C2CCN(S(=O)(=O)c3cc(Br)cc4c3N(C(C)=O)CC4)CC2)cc1 8.09%
Cc1cc(C(=O)N/N=C/c2ccc(N3CCOCC3)cc2)c(C)o1 -36.2% [at 102 µM]
COc1cc(Br)cc2cc(S(=O)(=O)c3ccccc3)c(=O)oc12 -44.4%
COc1cc(OC)cc(-c2c(-c3ccc(F)cc3)c3cc(-c4ccc5cc[nH]c5c4)ccc3n2C)c1 26.5% [at 2.33 µM]
CC(CNC(=O)c1ccc(N)cc1)NC(=O)c1ccc(N)cc1 (stereo unspecified) -4.15% [at 102 µM]
COc1ccc2ccn(C)c2c1 -0.398% [at 0.501 µM]
CCOc1ccc(C(=O)c2cn(Cc3ccc(F)cc3)c3ccc(F)cc3c2=O)cc1 -38.3%
CCC(C)NC(=O)c1ccc(NC(=O)CC2SC(N3CCCCC3)=NC2=O)cc1 (stereo unspecified) -0.745% [at 12.7 µM]
O=C(NCc1cccnc1)c1cc(S(=O)(=O)N2CCOCC2)c(Cl)cc1Cl -2.17% [at 2.33 µM]
NS(=O)(=O)c1ccc(NC(=O)COc2ccc(S(=O)(=O)NC3CCCCC3)cc2)cc1 3.03%
CC(OC(=O)c1ccc(S(=O)(=O)N2CCOCC2)cc1)c1ccccc1 (stereo unspecified) 30.1% [at 102 µM]
CCN1C(=O)/C(=c2\s/c(=C3\Sc4ccccc4N3C)c(=O)n2C)N(C)C1=S -35.3% [at 102 µM]
COc1ccc(NC(=O)COC(=O)c2n[nH]c3ccccc23)c(OC)c1 3.57% [at 12.7 µM]
O=C(N[C@@H](Cc1c[nH]c2ccccc12)C(=O)O)OCC1c2ccccc2-c2ccccc21 -0.61% [at 0.501 µM]
Cc1cc(C)c(S(=O)(=O)N(C)CC(=O)NCC2CCCO2)c(C)c1 (stereo unspecified) 24.8% [at 102 µM]
Cc1ccc(NC(=S)N2CCN(c3ncccn3)CC2)cc1C 31.3%
Cc1ccc(S(=O)(=O)N2CCN(Cc3cccc(C)c3O)CC2)cc1 12.4%
O=C(CCNC(=O)c1ccc([N+](=O)[O-])cc1)NC1CCCCC1 -10.3% [at 102 µM]
CCN1CCC(N(Cc2ccc(F)cc2)C(=O)Nc2cc(C)ccc2C)CC1 -29.4%
COc1cccc(-n2c(N)cc(=O)nc2SCC(=O)Nc2cc(C)on2)c1 40% [at 102 µM]
CCN(CC)S(=O)(=O)c1ccc(NC(=O)c2cnc(C)cn2)cc1 0.345% [at 0.501 µM]
O=C(COC(=O)c1cc([N+](=O)[O-])ccc1NCc1ccccc1)NC1CCCCC1 -5.06% [at 102 µM]
O=c1onc(-c2c(F)cccc2F)n1-c1ccccc1Cl 22.1% [at 102 µM]
C=CCNC(=S)N/N=C/c1ccc(C)s1 72.7% [at 12.7 µM]
CN1C(=O)c2[nH]nc(-c3ccc(F)cc3)c2C1c1ccccn1 (stereo unspecified) -3.23%
Cc1c(NC(=S)Nc2ccccc2)c(=O)n(-c2ccccc2)n1C 0.236%
O=c1c2ccccc2ncn1/N=C/c1ccccc1 8.52% [at 102 µM]
COc1ccc2nc(SCc3ccccc3)nc(C)c2c1 285%
COc1cccc(-n2c(SCC(=O)c3c[nH]c4ccccc34)nc3ccccc3c2=O)c1 11.3%
O=C(COC(=O)Cc1ccc(F)cc1)Nc1cc(S(=O)(=O)N2CCOCC2)ccc1N1CCCC1 -1.2%
COc1ccc(OCCCC(=O)Nc2cccc(S(=O)(=O)N3CCCCCC3)c2)cc1 -48.2% [at 12.7 µM]
C#CCOCCOCCOCCNc1nc(N2CCN(C(=O)CCCCCCCCCCNC(=O)[C@H](CCCCN)n3cc(C)nn3)CC2)nc(N2CCN(C(=O)CCCCCCCCCCNC(=O)[C@H](CO)n3cc(CCCSC)nn3)CC2)n1 -8.81% [at 2.33 µM]
Clc1ccc(C(Cn2ccnc2)OCc2ccsc2Cl)c(Cl)c1 (stereo unspecified) -28.9% [at 12.7 µM]
CN(C)S(=O)(=O)c1cc(NC(=O)CN2C(=O)NC3(CCCc4ccccc43)C2=O)ccc1Cl (stereo unspecified) -7.78%
CN(C)CCCn1c(SCc2ccc(Cl)cc2)nnc1-c1ccncc1 14% [at 0.501 µM]
CNS(=O)(=O)c1cccc(C(=O)OCCCC(=O)c2ccccc2)c1 -6.99% [at 12.7 µM]
O=C(O)C1C2C=CC(C2)C1C(=O)NCc1ccccc1 (stereo unspecified) 1.59% [at 2.33 µM]
O=C(/C=C/c1ccc([N+](=O)[O-])o1)NNC(=O)c1ccc(F)cc1 4.33% [at 102 µM]
COc1ccc(S(=O)(=O)N2CCSCC2)cc1 1.31% [at 102 µM]
CCOc1ccc(CNCc2c(C(=O)O)c(C)n(Cc3cccc(OC)c3)c2C)cc1OC 2.42%
Cn1c(CC(=O)Nc2ccc(F)cc2)nnc1SCC(=O)NC1CCCCC1 2.6%
COc1ccc(N2CCN(c3ccc([N+](=O)[O-])nc3)CC2)cc1 -35.1% [at 102 µM]
Cn1c(C(=O)N2CCC(C(=O)N3CCN(c4ccccc4)CC3)CC2)cc2sccc21 -33.7%
O=C(NCC(c1cccs1)N1CCOCC1)c1cc(Cl)ccc1[N+](=O)[O-] (stereo unspecified) 3.96% [at 0.501 µM]
O=C(NCc1ccco1)c1ccc([N+](=O)[O-])cc1Cl 17.2% [at 102 µM]
CCCn1c(=O)c(C(=O)Nc2cc(C)ccn2)c(O)c2ccccc21 -5.46% [at 0.501 µM]
O=S(=O)(Nc1cc(Cl)ccc1N1CCOCC1)c1ccccc1Cl 13.1% [at 2.33 µM]
COc1cccc(C(=O)NNC(=O)c2ccccc2Br)c1 2.81% [at 102 µM]
Cc1cc(-c2ccc(C)c(S(=O)(=O)NCCCN(Cc3ccccc3)C(C)C)c2)on1 13.8% [at 102 µM]
Cc1ccccc1CN1CCN(CC(=O)NCc2ccccn2)C1=O 5.93%
CCOC(=O)c1cccc(NC(=O)CCc2nnc3ccc(N4CCOCC4)nn23)c1 21.6% [at 102 µM]
O=S(=O)(Nc1ccc(-n2cnnn2)cc1)c1ccc(Cl)cc1 13.8%
CCc1ccc(NC(=O)CN2C(=O)CCSc3ccc(S(=O)(=O)N4CCCC4)cc32)cc1 4.57%
Cc1oc(-c2ccccc2F)nc1CN1CCC(C(=O)NCCc2ccc(Cl)cc2)CC1 -33.8%
COc1ccc(N(Cc2ccccc2)S(=O)(=O)c2cccc(C(=O)O)c2)cc1 -2.97%
CCOC(=O)C1=C(c2ccccc2)Nc2ncnn2C1c1ccc(Cl)cc1 (stereo unspecified) -29.8%
COc1ccccc1/C=C/c1nc(C#N)c(NC(C)c2ccccc2)o1 (stereo unspecified) -49.3%
CCCn1c(=O)c2[nH]c(-c3ccc(OCC(=O)NCCN)cc3)nc2n(CCC)c1=O 32.3% [at 12.7 µM]
COc1ccc(NC(=O)Cn2cc(C(=O)c3ccncc3)c(=O)c3cc(C)ccc32)cc1Cl 3.8% [at 12.7 µM]

Potency, inactive:
Cc1cccnc1CC(C)NC(=O)c1cc(COc2cncc(Cl)c2)on1 (stereo unspecified)

Potency, inactive and 22.4 µM (active):
O=C(c1ccc2c(c1)N(Cc1ccc(F)cc1)C(=O)c1ccccc1S2(=O)=O)N1CCN(c2ccccn2)CC1

Potency, active:
COC(=O)c1nc(NC(=O)c2ccc(F)cc2)n[nH]1 35.5 µM
N#Cc1ccsc1NC(=O)CN1CCN(S(=O)(=O)c2cc(Cl)ccc2Cl)CC1 50.1 µM
O=C(O)c1ccccc1CSc1nc2ccccc2s1 10 µM
Cn1c(CNc2nc(-c3ccccc3)cs2)nnc1SCC(=O)c1ccccc1 39.8 µM
CCCCn1c(N)c(N(CCOC)C(=O)c2cccc(S(=O)(=O)N3CCCCC3)c2)c(=O)[nH]c1=O 50.1 µM
CCN(CC)S(=O)(=O)c1ccc(CNC(=O)CN2C(=O)NC3(CCc4ccccc43)C2=O)cc1 (stereo unspecified) 28.2 µM
Fc1ccc(OCc2nn3c(Cn4nnc5ccccc54)nnc3s2)cc1 11.2 µM
Nc1ncnc2c1c(I)cn2[C@@H]1C[C@H](N)[C@@H](O)[C@H]1O 6.7 µM
Cc1cc(C)nc(Nc2n[nH]c(-c3ccccc3N)n2)n1 7.94 µM
COC(=O)c1c(-c2ccc(C)cc2)csc1N 31.6 µM
COc1cccc(/C=N/NC(=O)c2[nH]nc3c2CCc2ccccc2-3)c1O 50.1 µM
COc1ccc(Nc2cc(Cl)ccc2C(=O)O)cn1 2.24 µM
COc1ccc2c(c1)Cc1sc(NC(=O)c3ccccc3Br)nc1-2 25.1 µM
CSCCC1NC2(C(=O)Nc3ccc(Cl)cc32)[C@@H]2C(=O)N(C3CCCC3)C(=O)[C@H]12 (stereo partly specified) 50.1 µM
COc1cccc(CN2CCNC(=O)C2CC(=O)N(C)CCc2ccccn2)c1 (stereo unspecified) 44.7 µM
Cc1n[nH]c(=S)n1/N=C/c1ccc(Br)o1 3.16 µM
CC(C)(C)N(Cc1ccccc1)C(=O)COC(=O)CCc1c[nH]c2ccccc12 14.1 µM
CCCn1c(=O)c2[nH]c(-c3ccc(OCC(=O)NCCN)cc3)nc2n(CCC)c1=O 14.1 µM
